From PubChem BioAssay (Tox21)
Results filed as inconclusive are left out. Active and inactive are the calls of the source. Unless noted, calls come from the whole dose curve. Numbered stars: 1 amine (or outer) side, 2 acyl side, 3 side chain; on linkers, the order of the positions; unused ones are H or OH. Bridge positions count the residues as written; N and C are the ends. Square brackets hold non-standard residues; d marks the D form. Peptide text beside a SMILES is read from it. I, II: the chains in the order shown. Actinocin(9to1) = Cc1c2oc3c(C)ccc(C(=O)[*:1])c3nc-2c(C(=O)[*:2])c(N)c1=O; NMeV = CN[C@H](C(=O)O)C(C)C; Sar = CNCC(=O)O

Tested on: not listed separately
Assay: p53 small molecule agonists, cell-based qHTS assay: qHTS cell viability counter screen (AID 1963581); note: nearly all actives have a fitted effect of over 45% in size
Conditions: p53RE-bla HCT-116 viability, ATP luminescence, 16 h; series mostly up to 66 µM; activity change, negative = cytotoxicity: at the top concentration
In short: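 Following 5 h attachment, HCT-116 p53RE-bla cells took up compound for 16 h at 37 C; the reporter was read with B/G FRET substrate (2 h RT), and viability then via CellTiter-Glo ATP luminescence.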
% is set by controls: 0 for no effect and ±100 for the full control effect.

SMILES	activity change, negative = cytotoxicity	Potency
Cc1cc(C)c(N=Nc2c(O)c(S(=O)(=O)O)cc3cc(S(=O)(=O)O)ccc23)cc1C	-0.59% [at 5.99 µM] (inactive)	–
CC(=O)Nc1c(I)cc(I)c(C(=O)O)c1I	4.52% [at 30.3 µM] (inactive)	–
C=COCCOCCOCCOC=C	-0.806% (inactive)	–
O=C1OC(=O)c2ccc3c4c(ccc1c24)C(=O)OC3=O	-1.93% (inactive)	–
CC(=O)[O][Al][O]C(C)=O	7.71% (inactive)	–
COc1ccc2cc(C=O)ccc2c1	0.294% [at 30.3 µM] (inactive)	–
Cc1occc1S	8.61% (inactive)	–
CCCN1CCCC[C@H]1C(=O)Nc1c(C)cccc1C	9.83% [at 30.3 µM] (inactive)	–
Cc1ccc(NC(=O)N(C)C)cc1NC(=O)N(C)C	-6.04% (inactive)	–
CCN(CC)CCN	-5.57% [at 30.3 µM] (inactive)	–
O=[N+]([O-])c1ccccc1Nc1ccccc1	-20.3% (inactive)	–
NC(=O)c1ncn([C@@H]2O[C@H](CO)[C@@H](O)[C@H]2O)c1O	-19.9% [at 30.3 µM] (inactive)	–
O=C(O)[C@@H]1[C@H]2C[C@H]3c4[nH]c5ccccc5c4CCN3C[C@@H]2CC[C@@H]1O	1.95% [at 30.3 µM] (inactive)	–
CC1(C)C(C=C(Cl)Cl)C1C(=O)OCc1cccc(Oc2ccccc2)c1 (stereo unspecified)	–	inactive
O=C(O)c1ccccc1OP(=O)(O)O	-0.803% [at 30.3 µM] (inactive)	–
COC(OC)C(C)c1ccccc1 (stereo unspecified)	4.27% (inactive)	–
Nc1cc(=O)[nH]c(N)n1	0.0175% [at 30.3 µM] (inactive)	–

SMILES	activity change, negative = cytotoxicity	Potency
CCOC(OCC)OCC	-14.7% (inactive)	–
C=CCOC(=O)CCCCCC	0.444% (inactive)	–
O=C(O)[C@@H](O)[C@H](O)[C@H](O)[C@@H](O)C(=O)O	25.1% [at 30.3 µM] (inactive)	–
CCCCCCCCCC(C)=O	0.692% (inactive)	–
OC/C=C/CO	4.69% (inactive)	–
CCCCCCCCCCCCC(=O)O	8.7% (inactive)	–
Cc1ccc(S(=O)(=O)NC(=O)NC2CCCC2)cc1	-6.13% [at 30.3 µM] (inactive)	–
CCCC(=O)c1ccccc1	2.08% (inactive)	–
NC(=O)c1cccc([N+](=O)[O-])c1	0% (inactive)	–
COc1c2ccoc2cc2oc(=O)ccc12	–	inactive
CC(C)c1cccc(C(C)C)c1N	-10.5% (inactive)	–
Cc1cccc(Cl)c1	-3.04% (inactive)	–
CO[Si](C)(C)OC	2.59% (inactive)	–
c1c[nH]cn1	–	inactive
OC1(c2ccc(Cl)cc2)CCNCC1	3.41% [at 30.3 µM] (inactive)	–
C1CCCCC1	8.95% (inactive)	–
Cc1ccc(C(C)c2ccc(C)c(C)c2)cc1C	12.2% (inactive)	–

Tested on: not listed separately
Assay: p53 small molecule agonists, cell-based qHTS assay (AID 1963582; active = well fitted activation curve with a large enough effect in the signal ratio in the repeat runs, not every such curve was filed as active; the % refers to the signal ratio; note: potency is the fitted concentration of half-maximal effect)
Conditions: HCT-116 p53RE-bla reporter, beta-lactamase FRET ratio, 16 h; series mostly up to 66 µM; activation: at the top concentration
In short: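 In this cell-based concentration-response screen, a p53 response element drives beta-lactamase; cells received DMSO-borne compounds after 5 h culture and were incubated a further 16 h before FRET substrate development.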

SMILES	activation	Potency
Cc1cc(C)c(N=Nc2c(O)c(S(=O)(=O)O)cc3cc(S(=O)(=O)O)ccc23)cc1C	0.0696% [at 5.99 µM] (inactive)	–
CC(=O)Nc1c(I)cc(I)c(C(=O)O)c1I	-0.933% [at 30.3 µM] (inactive)	–
C=COCCOCCOCCOC=C	0.938% (inactive)	–
CC(=O)[O][Al][O]C(C)=O	-0.539% (inactive)	–
COc1ccc2cc(C=O)ccc2c1	-1.5% [at 30.3 µM] (inactive)	–
Cc1occc1S	-5.07% (inactive)	–
CCCN1CCCC[C@H]1C(=O)Nc1c(C)cccc1C	-3.33% [at 30.3 µM] (inactive)	–
Cc1ccc(NC(=O)N(C)C)cc1NC(=O)N(C)C	1.22% (inactive)	–
CCN(CC)CCN	0.496% [at 30.3 µM] (inactive)	–
O=[N+]([O-])c1ccccc1Nc1ccccc1	-2.96% (inactive)	–
NC(=O)c1ncn([C@@H]2O[C@H](CO)[C@@H](O)[C@H]2O)c1O	2.25% [at 30.3 µM] (inactive)	–
O=C(O)[C@@H]1[C@H]2C[C@H]3c4[nH]c5ccccc5c4CCN3C[C@@H]2CC[C@@H]1O	-0.768% [at 30.3 µM] (inactive)	–
CC1(C)C(C=C(Cl)Cl)C1C(=O)OCc1cccc(Oc2ccccc2)c1 (stereo unspecified)	-4.71% (inactive)	–
O=C(O)c1ccccc1OP(=O)(O)O	0.431% [at 30.3 µM] (inactive)	–
CCCCN(CCO)CCO	-0.23% (inactive)	–
COC(OC)C(C)c1ccccc1 (stereo unspecified)	-0.0718% (inactive)	–
Nc1cc(=O)[nH]c(N)n1	2.17% [at 30.3 µM] (inactive)	–

SMILES	activation	Potency
CCOC(OCC)OCC	2.49% (inactive)	–
C=CCOC(=O)CCCCCC	0.579% (inactive)	–
O=C(O)[C@@H](O)[C@H](O)[C@H](O)[C@@H](O)C(=O)O	0.265% [at 30.3 µM] (inactive)	–
CCCCCCCCCC(C)=O	0.364% (inactive)	–
CCCCCCCCCCCCC(=O)O	0.203% (inactive)	–
Cc1ccc(S(=O)(=O)NC(=O)NC2CCCC2)cc1	0.369% [at 30.3 µM] (inactive)	–
CCCC(=O)c1ccccc1	0.334% (inactive)	–
NC(=O)c1cccc([N+](=O)[O-])c1	-1.07% (inactive)	–
COc1c2ccoc2cc2oc(=O)ccc12	–	inactive
CO[Si](C)(C)OC	0.341% (inactive)	–
COCc1ccc(COC)cc1	2.54% (inactive)	–
c1c[nH]cn1	–	inactive
OC1(c2ccc(Cl)cc2)CCNCC1	-0.123% [at 30.3 µM] (inactive)	–
Cc1c2oc3c(C)ccc(C(=O)N[C@@H]4C(=O)N[C@H](C(C)C)C(=O)N5CCC[C@H]5C(=O)N(C)CC(=O)N(C)[C@@H](C(C)C)C(=O)O[C@@H]4C)c3nc-2c(C(=O)N[C@@H]2C(=O)N[C@H](C(C)C)C(=O)N3CCC[C@H]3C(=O)N(C)CC(=O)N(C)[C@@H](C(C)C)C(=O)O[C@@H]2C)c(N)c1=O (I: T[dV]P[Sar][NMeV] / II: T[dV]P[Sar][NMeV]; ester I:1-I:C, II:1-II:C; linker I:N-II:N via Actinocin(9to1))	–	2.2 nM (active)
C1CCCCC1	0.866% (inactive)	–
Cc1ccc(C(C)c2ccc(C)c(C)c2)cc1C	-1.05% (inactive)	–

Molecular target: 5-hydroxytryptamine receptor 2A (Homo sapiens) (UniProt P28223)
Assay: 5-hydroxytryptamine receptor 2A (HTR2A) small molecule antagonists, cell-based qHTS assay (AID 1963586); note: nearly all actives have a fitted effect of over 45% in size
Conditions: HTR2A-CHO cells, DOI-induced calcium flux, fluorescence; series mostly up to 61.5 µM; activity, negative = inhibition: at the top concentration
In short: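 Antagonist-mode intracellular calcium assay: DOI (4 nM) added after 5 min compound pre-incubation at room temperature to dye-loaded HTR2A-CHO cells. Fluorescence followed for 3 min, sampled every second.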

5-hydroxytryptamine receptor 2A (Homo sapiens), sequence (P28223 whole entry, looked up): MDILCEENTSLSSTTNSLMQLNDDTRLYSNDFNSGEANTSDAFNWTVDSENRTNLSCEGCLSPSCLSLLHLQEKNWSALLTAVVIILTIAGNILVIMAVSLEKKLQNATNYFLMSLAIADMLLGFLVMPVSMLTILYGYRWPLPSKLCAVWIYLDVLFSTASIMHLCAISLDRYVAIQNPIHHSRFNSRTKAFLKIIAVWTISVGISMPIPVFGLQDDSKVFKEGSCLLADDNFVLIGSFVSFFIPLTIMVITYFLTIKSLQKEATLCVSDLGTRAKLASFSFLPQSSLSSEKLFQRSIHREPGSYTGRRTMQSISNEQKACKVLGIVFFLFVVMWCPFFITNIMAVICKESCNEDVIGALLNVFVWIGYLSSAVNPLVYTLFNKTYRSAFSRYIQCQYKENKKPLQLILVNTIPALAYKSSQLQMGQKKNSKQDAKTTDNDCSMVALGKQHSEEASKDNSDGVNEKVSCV

SMILES	activity, negative = inhibition	Potency
CC(=O)Nc1c(I)cc(I)c(C(=O)O)c1I	6.35% [at 28.5 µM] (inactive)	–
C=COCCOCCOCCOC=C	4.56% (inactive)	–
O=C1OC(=O)c2ccc3c4c(ccc1c24)C(=O)OC3=O	-1.34% (inactive)	–
CC(=O)[O][Al][O]C(C)=O	3.77% (inactive)	–
Cc1occc1S	-3.27% (inactive)	–
CCCN1CCCC[C@H]1C(=O)Nc1c(C)cccc1C	1.64% [at 28.5 µM] (inactive)	–
Cc1ccc(NC(=O)N(C)C)cc1NC(=O)N(C)C	-31.4% (inactive)	–
CCN(CC)CCN	-36.3% [at 28.5 µM] (inactive)	–
O=[N+]([O-])c1ccccc1Nc1ccccc1	-4.27% (inactive)	–
NC(=O)c1ncn([C@@H]2O[C@H](CO)[C@@H](O)[C@H]2O)c1O	21.1% [at 28.5 µM] (inactive)	–
O=C(O)[C@@H]1[C@H]2C[C@H]3c4[nH]c5ccccc5c4CCN3C[C@@H]2CC[C@@H]1O	-17.2% [at 28.5 µM] (inactive)	–
CC1(C)C(C=C(Cl)Cl)C1C(=O)OCc1cccc(Oc2ccccc2)c1 (stereo unspecified)	–	inactive
O=C(O)c1ccccc1OP(=O)(O)O	8.25% [at 28.5 µM] (inactive)	–
CCCCN(CCO)CCO	1.2% (inactive)	–
COC(OC)C(C)c1ccccc1 (stereo unspecified)	5.19% (inactive)	–
Nc1cc(=O)[nH]c(N)n1	-5.47% [at 28.5 µM] (inactive)	–
CCOC(OCC)OCC	-0.329% (inactive)	–

SMILES	activity, negative = inhibition	Potency
C=CCOC(=O)CCCCCC	6.59% (inactive)	–
O=C(O)[C@@H](O)[C@H](O)[C@H](O)[C@@H](O)C(=O)O	31.9% [at 28.5 µM] (inactive)	–
CCCCCCCCCC(C)=O	1.39% (inactive)	–
OC/C=C/CO	2.15% (inactive)	–
CCCCCCCCCCCCC(=O)O	13% (inactive)	–
Cc1ccc(S(=O)(=O)NC(=O)NC2CCCC2)cc1	2.11% [at 28.5 µM] (inactive)	–
CCCC(=O)c1ccccc1	-18.7% (inactive)	–
NC(=O)c1cccc([N+](=O)[O-])c1	16.8% (inactive)	–
COc1c2ccoc2cc2oc(=O)ccc12	–	inactive
CC(C)c1cccc(C(C)C)c1N	-1.6% (inactive)	–
CCCCCCCCC1CCC(=O)O1 (stereo unspecified)	-19.3% (inactive)	–
Cc1cccc(Cl)c1	40.3% (inactive)	–
CO[Si](C)(C)OC	9.63% (inactive)	–
COCc1ccc(COC)cc1	3.27% (inactive)	–
c1c[nH]cn1	–	inactive
C1CCCCC1	-3.98% (inactive)	–
Cc1ccc(C(C)c2ccc(C)c(C)c2)cc1C	2.98% (inactive)	–
